Measured values published in PubChem BioAssay.

Each compound was assayed against E3 ubiquitin-protein ligase XIAP (Homo sapiens) (UniProt P98170) (assay: XIAP binders, primary screen, biophysical, small-molecule microarray, fluorescence 635 nm (AID 1181;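 further: score merges 667 nm emission and signal to noise over triplicate slides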)). Details: small-molecule microarray binding, higher = more signal.
Sequence of E3 ubiquitin-protein ligase XIAP (Homo sapiens) (P98170 whole entry, looked up): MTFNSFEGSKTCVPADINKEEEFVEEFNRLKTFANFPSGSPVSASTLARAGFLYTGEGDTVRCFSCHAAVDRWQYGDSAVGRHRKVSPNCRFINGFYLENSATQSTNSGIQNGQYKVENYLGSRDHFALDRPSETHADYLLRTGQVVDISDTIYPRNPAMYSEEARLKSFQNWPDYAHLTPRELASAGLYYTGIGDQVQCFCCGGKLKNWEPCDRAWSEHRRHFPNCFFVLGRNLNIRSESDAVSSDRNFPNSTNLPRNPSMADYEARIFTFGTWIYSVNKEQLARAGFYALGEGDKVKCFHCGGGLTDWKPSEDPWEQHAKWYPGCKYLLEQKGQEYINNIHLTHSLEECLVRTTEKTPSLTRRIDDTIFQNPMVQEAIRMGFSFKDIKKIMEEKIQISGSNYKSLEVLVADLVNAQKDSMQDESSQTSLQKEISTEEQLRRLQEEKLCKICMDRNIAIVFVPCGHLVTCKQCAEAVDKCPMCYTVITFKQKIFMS
`COc1ccc([Si](C)(C)[C@@H]2[C@@H](CCO)O[C@]3(C(=O)N(Cc4ccccc4)c4ccc(N5C(=O)c6cccc7cccc5c67)cc43)[C@H]2C)cc1` was tested, and the composite z-score was -0.152. Work on `Oc1ccc2cc[n+](Cc3cc4c(cc3Br)OCO4)cc2c1` yielded a composite z-score of -0.281. Work on `CCCNC(=O)[C@@H]1c2ccccc2C(=O)N(Cc2ccc(OC(F)(F)F)cc2)[C@H]1c1ccc(CO)cc1` yielded a composite z-score of 0.155. `COCCOC(=O)N1C(=O)[C@@]2(c3cc(C#CC4=CCCCC4)ccc31)[C@H](c1ccccc1OCCO)N1[C@H](c3ccccc3)[C@H](c3ccccc3)OC(=O)[C@H]1[C@@H]2C(=O)NC[C@H](O)c1ccccc1` showed a composite z-score of -0.0476. `O=C1N(CCS(=O)(=O)c2ccccc2)c2ccccc2[C@H]2OC(c3ccc(OCCCO)cc3)=N[C@@]12Cc1ccccc1` was tested, and the composite z-score was 0.211. Compound `[N-]=[N+]=Nc1ccccc1C[C@]1(C(=O)NCCN2CCOCC2)COC(c2ccc(OCCCO)cc2)=N1` has a composite z-score of -0.237. Compound `C=CC[C@@]1(C(=O)NCCCOC)N=C(c2ccc(OCCCO)cc2)O[C@@H]1c1ccccc1N=[N+]=[N-]` has a composite z-score of 0.598. `COC(=O)C1=CC(CCCO)=CC(c2ccc(CN3CCCC3)cc2)N(Cc2cccc(OC(F)(F)F)c2)C=C1C(=O)OC` (stereo unspecified) was tested, and the composite z-score was 0.166. With `CCCC=C(CCC)[C@@H](NC(=O)c1cccs1)c1ccc(C(=O)OC)cc1` the composite z-score was -0.031. For `CC1=C2[C@@H](CCc3ccccc3)OB(O)C[C@@H]2[C@@H]2C(=O)N(C)C(=O)[C@@H]2C1`, the composite z-score was -0.239. `COCCOC(=O)N1C(=O)[C@@]2(c3cc(C#CC4(O)CCCCCC4)ccc31)[C@H](c1ccc(O)cc1)N1[C@H](c3ccccc3)[C@H](c3ccccc3)OC(=O)[C@H]1[C@@H]2C(=O)N1CCN(c2ncccn2)CC1` was tested, and the composite z-score was 0.0487.
